Compounds with a hit are over-represented: about 1.6% of the library has one in this group of screens.
E-sel TNF inh: E-selectin induction blockers in HUVEC – imaging, immunofluorescence, high content, primary screen | HUVEC TNFa-induced E-selectin immunofluorescence | inhibition, % at 2 µM | 120,000 tested, 0.71% active | AID 1246, 2008;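 active = inhibition above the batch mean plus 3 SD, and confirmed as a hit on visual image review, cut at about 43% in these data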
NFkB transloc pot: enhancers of NFkB p65 translocation in HUVEC – imaging, IL-1B stimulus, high-content imaging, primary screen; activation, % at 2 µM; AID 819, 2007; 94,000 tested, 0.3% active; HUVEC IL-1B NFkB p65 nuclear translocation imaging;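 active = activation above 40%, about the mean plus 3 SD, also judged a hit on visual image review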;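 note: percent activation is computed from the nuclear over cytoplasmic p65 intensity ratio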
VCAM1 TNFa inh: inhibitors of TNFa-induced VCAM1 expression, primary screen, imaging, HUVEC, TNFa stimulus, immunofluorescence; HUVEC TNFa-induced VCAM-1 immunofluorescence, high-content imaging; inhibition, % at 2 µM; 95,000 tested, 0.48% active; AID 802, 2007;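 active = inhibition above the batch mean plus 3 SD, with images confirmed as a hit by eye, cut at about 37% in these data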
IL1B cytotox: cytotoxicity in IL-1B stimulated HUVEC, primary screen, cytotoxicity control for IL-1B NFkB translocation project, imaging, Hoechst nuclear count, IL-1B stimulus; HUVEC cell count loss; cell count reduction, % at 2 µM; 94,000 tested, 0.41% active;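 active = cell count reduction more than 3 SD above the screen-wide mean, cut at about 70% in these data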
HUVEC tox TNFa: cytotoxicity in TNFa-stimulated HUVEC, primary screen, cytotoxicity control for VCAM1 expression modulator project, imaging, Hoechst nuclei count | 93,000 tested, 0.17% active | cell count reduction, % at 2 µM | HUVEC TNFalpha-stimulated, Hoechst cell count;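 active = cell count reduction exceeding the screen mean by over 5 SD, scaled to untreated wells per plate, cut at about 78% in these data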;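 note: cells counted after 24 h of TNF alpha exposure following the 1 h pretreatment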
IL1B NFkB inh: inhibitors of IL-1B driven NFkB p65 nuclear import, primary screen, imaging, HUVEC, IL-1B stimulus, high-content imaging | HUVEC IL-1B NFkB p65 nuclear translocation imaging | inhibition, % at 2 µM | 94,000 tested, 0.43% active;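 active = inhibition above about 30% together with a positive call from visual inspection of the well image, limit read from the data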;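 note: nuclear over cytoplasmic p65 intensity ratio measured by imaging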
Large screens that a line does not name were inactive.

CCOc1ccc(C)cc1-n1nc2ccccc2n1	E-sel TNF inh 51 (no result: NFkB transloc pot, IL1B cytotox, IL1B NFkB inh)
Cc1ccc(S(=O)(=O)NCC(=O)OCC(=O)NC(=O)NC2CCCC2)cc1	none (no result: NFkB transloc pot, VCAM1 TNFa inh, IL1B cytotox, HUVEC tox TNFa, IL1B NFkB inh)
COc1ccc(NC(=O)c2ccc(C)cc2Cl)c([N+](=O)[O-])c1	IL1B cytotox 79
COc1cccc(CSc2nc3ccccc3cc2C=O)c1	VCAM1 TNFa inh 90, IL1B cytotox 72, IL1B NFkB inh 43
Cc1ccc(C(=O)c2cc([N+](=O)[O-])ccc2N2CCOCC2)c(C)c1	VCAM1 TNFa inh 79, IL1B cytotox 88, IL1B NFkB inh 96
O=C(O)CCc1nn2c3ccccc3n(Cc3ccccc3F)c2nc1=O	none (no result: NFkB transloc pot, VCAM1 TNFa inh, IL1B cytotox, HUVEC tox TNFa, IL1B NFkB inh)
O=C(COC(=O)c1ccccc1F)c1ccc(-n2nncc2-c2ccco2)cc1	NFkB transloc pot 42
Cc1nc2ncnn2c(C)c1Cc1cccc(C(F)(F)F)c1	none (no result: NFkB transloc pot, VCAM1 TNFa inh, IL1B cytotox, HUVEC tox TNFa, IL1B NFkB inh)
CCOc1ccc(/C=N/OC(C)C(=O)NCc2ccc3c(c2)OCO3)cc1 (centres undefined)	none (no result: NFkB transloc pot, VCAM1 TNFa inh, IL1B cytotox, HUVEC tox TNFa, IL1B NFkB inh)
CCC1=NNc2cccc3c(OC)ccc1c23	NFkB transloc pot 40.5
CCN(CC)CCOc1ccccc1C(C)=O	none (no result: NFkB transloc pot, VCAM1 TNFa inh, IL1B cytotox, HUVEC tox TNFa, IL1B NFkB inh)
O=S(=O)(NCC(c1ccco1)N1CCN(c2ccccc2)CC1)c1ccc(F)cc1 (centres undefined)	E-sel TNF inh 69 (no result: NFkB transloc pot, VCAM1 TNFa inh, IL1B cytotox, HUVEC tox TNFa, IL1B NFkB inh)
O=C(c1ccccc1)N1CCc2ccccc21	none
O=C(Cn1cc(C(F)(F)F)cc(Cl)c1=O)Nc1cc(S(=O)(=O)N2CCOCC2)ccc1Cl	none (no result: NFkB transloc pot, VCAM1 TNFa inh, IL1B cytotox, HUVEC tox TNFa, IL1B NFkB inh)
N#C/C(=C(\O)Cc1ccccc1)c1nc2ccccc2[nH]1	none
COc1ccc(Nc2nc(N3CCCC3)nc3ccccc23)c(OC)c1	VCAM1 TNFa inh 94
CCOC(=O)CN1C(=O)N[C@@H](c2ccccc2)C(C(=O)OC)=C1C	none (no result: NFkB transloc pot, VCAM1 TNFa inh, IL1B cytotox, HUVEC tox TNFa, IL1B NFkB inh)
CCSc1ccc(C(=O)Nc2ccc(Br)cn2)cc1[N+](=O)[O-]	none (no result: NFkB transloc pot, VCAM1 TNFa inh, IL1B cytotox, HUVEC tox TNFa, IL1B NFkB inh)
COc1cccc(-n2cnc3c(sc4nc(N5CCOCC5)c5c(c43)CCCC5)c2=O)c1	none (no result: NFkB transloc pot, VCAM1 TNFa inh, IL1B cytotox, HUVEC tox TNFa, IL1B NFkB inh)
Cc1ccc(NC(=O)c2ccc(C(C)(C)C)cc2)cc1[N+](=O)[O-]	none (no result: NFkB transloc pot, VCAM1 TNFa inh, IL1B cytotox, HUVEC tox TNFa, IL1B NFkB inh)
O=S(=O)(c1ccc(Cl)cc1)c1snnc1-c1ccccc1	VCAM1 TNFa inh 50
Cc1cccc(C)c1OCCNC(=O)CCC(=O)c1ccccc1	none (no result: NFkB transloc pot, VCAM1 TNFa inh, IL1B cytotox, HUVEC tox TNFa, IL1B NFkB inh)
O=C1c2cccc(OCC(=O)N3CCCc4ccccc43)c2CCN1Cc1ccc(Br)cc1	E-sel TNF inh 81 (no result: NFkB transloc pot, VCAM1 TNFa inh, IL1B cytotox, HUVEC tox TNFa, IL1B NFkB inh)
CCCn1nc(C(=O)OCC(=O)Nc2ncc(Cl)c(C)c2Cl)c2ccccc2c1=O	none (no result: NFkB transloc pot, VCAM1 TNFa inh, IL1B cytotox, HUVEC tox TNFa, IL1B NFkB inh)
CCN1C(=O)C(CC(=O)Nc2ccc(OC)cc2)N(Cc2ccc3c(c2)OCO3)C1=S (centres undefined)	none (no result: NFkB transloc pot, VCAM1 TNFa inh, IL1B cytotox, HUVEC tox TNFa, IL1B NFkB inh)
O=C(c1cccc(C(F)(F)F)c1)N1CCCC1	none
O=C(CN1CCN(c2nc(-c3ccc(F)cc3)cs2)CC1)Nc1ccc2c(c1)OCO2	VCAM1 TNFa inh 88 (no result: E-sel TNF inh)
COc1ccc(Cl)cc1NC(=O)CN1CCC(n2nnc3cc(F)ccc32)CC1	IL1B cytotox 92, IL1B NFkB inh 100
COc1ccc(S(=O)(=O)NNC(=O)c2csc(-n3nc(C)cc3C(F)(F)F)n2)cc1OC	NFkB transloc pot 52
OCCN=C(c1ccccc1)C12CN3CN(CN(C3)C1)C2	NFkB transloc pot inconclusive, VCAM1 TNFa inh 59.9 (no result: E-sel TNF inh)
CCN(CC)c1ccc(NC(=O)C2CC3CCC2C3)cc1 (centres undefined)	E-sel TNF inh 96 (no result: NFkB transloc pot, VCAM1 TNFa inh, IL1B cytotox, HUVEC tox TNFa, IL1B NFkB inh)
O=C(NCc1ccccc1)N1CCN(c2ccc(Cl)c(Cl)c2)CC1	E-sel TNF inh 71
COc1ccc2nc(NC(=O)c3cc(C)oc3C)sc2c1	none
NC(=O)CN1CCN(c2nc(-c3ccc(F)cc3)cs2)CC1	none
NS(=O)(=O)c1ccc(CNC(=O)CC23CC4CC(CC(C4)C2)C3)cc1	IL1B NFkB inh 32
CN1CCN(C(c2ccc(F)cc2)c2nnnn2Cc2cccs2)CC1 (centres undefined)	E-sel TNF inh 57 (no result: NFkB transloc pot, VCAM1 TNFa inh, IL1B cytotox, HUVEC tox TNFa, IL1B NFkB inh)
Cn1c(SC2=CS(=O)(=O)c3ccccc32)nc2ccccc21	E-sel TNF inh 62.3
CCOc1cc(/C=C\c2[nH]c(=O)[nH]c(=O)c2[N+](=O)[O-])ccc1OC(C)CC (centres undefined)	NFkB transloc pot 47 (no result: E-sel TNF inh)
CCOC(=O)C(C(=O)NCc1ccc(F)cc1)c1ncc(C(F)(F)F)cc1Cl (centres undefined)	IL1B cytotox 86

Bioassay records as filed in PubChem.
